Rows were chosen to be rich in hits. Some 3.4% of all compounds tested hit in one or more screens of this group.
APP 5'UTR act: APP 5'UTR luciferase reporter activation. SH-SY5Y APP 5'UTR luciferase reporter, luminescence; zero percent = DMSO vehicle wells. activation, % at 2 µM. actives 1% (n = 190,000). AID 1276;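 active = activation above a set limit, based on mean plus 3 SD of controls, cut at about 140% in these data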
ssDAF12 agonist: activates DAF-12 receptor from parasite S. stercoralis; HEK293 ssDAF-12/GRIP1 lit1-tk-luc reporter, luminescence; % of 3 µM dafachronic acid response; activation, % at 6.8 µM; actives 1% (n = 370,000);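 active = activation above the mean over all tested compounds plus 3 SD, cut at about 0.9% in these data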
NF-kB neuron act: compounds increasing NF-kB expression in human neuronal cells; NF-kB reporter expression; stronger effect = higher value; fold change at 12.5 µM; actives 1.6% (n = 190,000); in the data active = fold change above about 3.3
hcDAF12 agonist: H. contortus DAF-12 activation, primary screen; activation, % at 6.8 µM; HEK293 hcDAF-12 lit1-tk-luc reporter, luminescence; 0% DMSO, 100% Δ7-dafachronic acid; AID 652067; actives 1.4% (n = 370,000);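 active = activation above the mean of all tested compounds plus 3 SD, cut at about 5.5% in these data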
hgDAF12 agonist: hgDAF-12 agonism, primary luciferase screen | actives 1.8% (n = 370,000) | HEK293 GAL4-hgDAF12 UAS-luciferase reporter, agonist luminescence; normalized to butyrate control | activation, % at 6.8 µM;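 active = activation above a cutoff set at the mean of all screened compounds plus 3 SD, cut at about 10% in these data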
LXR ag: LXR-beta agonism as hcDAF-12 counter-screen | shares compounds with hcDAF12 agonist | HEK293 Gal4-LXR tk-luc reporter, luminescence, 24 h; normalized: DMSO 0%, positive control 100% | activation, % at 6.8 µM | 3,400 tested, under 10 active;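 active = mean percent activation of the reporter above a cutoff set as the average over tested compounds plus their standard deviation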
Target sequence (P55055 whole entry, looked up, the tested form may be a part): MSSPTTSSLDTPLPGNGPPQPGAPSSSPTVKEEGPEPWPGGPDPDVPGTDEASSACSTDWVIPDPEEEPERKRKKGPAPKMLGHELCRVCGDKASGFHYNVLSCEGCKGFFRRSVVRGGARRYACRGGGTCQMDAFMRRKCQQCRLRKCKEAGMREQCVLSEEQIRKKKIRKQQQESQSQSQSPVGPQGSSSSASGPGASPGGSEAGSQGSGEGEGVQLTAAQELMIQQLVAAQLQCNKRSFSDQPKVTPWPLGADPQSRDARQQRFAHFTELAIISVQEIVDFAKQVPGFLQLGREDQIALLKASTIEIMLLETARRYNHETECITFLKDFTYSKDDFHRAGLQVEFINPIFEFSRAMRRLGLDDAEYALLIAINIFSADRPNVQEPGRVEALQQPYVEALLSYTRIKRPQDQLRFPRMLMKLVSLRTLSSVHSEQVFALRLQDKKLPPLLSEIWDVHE
hcDAF12 ag: confirmation of H. contortus DAF-12 agonists; shares compounds with hcDAF12 agonist; HEK293 hcDAF-12 lit1-tk-luc reporter, luminescence; % of Δ7-dafachronic acid response; activation, % at 6.8 µM; actives 61% (n = 3,400);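 active = mean activation across triplicate tests above the threshold derived from the earlier primary screen, cut at about 5.5% in these data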
Of the large screens only hits and unclear results are named; the others gave an inactive call (follow-up assays come after a bar, where shown).

COc1cccc(-c2cc(C(=O)N3CCOCC3)no2)c1	none (no result: APP 5'UTR act, NF-kB neuron act)
Cc1ccc(-c2nc3c4ccccc4ccn3c2Cc2cccc(Cl)c2)cc1	none (no result: APP 5'UTR act, NF-kB neuron act)
CCN1c2ccccc2NC2C1C(C(C)=O)C(=O)N2c1ccc(Cl)cc1 (centres undefined)	hcDAF12 agonist 8.8 | LXR ag inactive | hcDAF12 ag inactive
O=C(c1cc(-c2ccc(Br)cc2)on1)N1CCOCC1	hcDAF12 agonist 7.2, hgDAF12 agonist 13 (no result: APP 5'UTR act, NF-kB neuron act) | LXR ag inactive | hcDAF12 ag inactive
Cc1ccc(NC(=O)CNC(=O)c2sc3ccccc3c2Cl)nc1	hcDAF12 agonist 7.0 (no result: APP 5'UTR act, NF-kB neuron act) | LXR ag inactive | hcDAF12 ag inactive
O=C(O)COc1ccc(C(=O)Cc2ccc3c(c2)OCCCO3)c(O)c1	none
O=C(CSc1nnc(-c2cccc(Cl)c2)n1Cc1ccco1)Nc1ccc2c(c1)OCO2	none (no result: APP 5'UTR act, NF-kB neuron act)
C=CCn1c(COc2ccc(CC)cc2)nnc1SC/C(O)=C(\C#N)c1nc2ccccc2[nH]1	hcDAF12 agonist 8.2 | LXR ag inactive | hcDAF12 ag 6.1
COc1cc(/C=N/Nc2ccc(C(=O)O)cc2)ccc1O	hcDAF12 agonist 6.8 | LXR ag inactive | hcDAF12 ag 6.4
N/C(=N\OC(=O)c1cccc(Cl)c1)c1ccccn1	APP 5'UTR act 166, NF-kB neuron act 5.3, hcDAF12 agonist 13 | LXR ag inactive | hcDAF12 ag 8.2
Cc1cnc(C(=O)Nc2nnc(C3CC3)s2)cn1	none
Cc1ccc(-c2nnc(SCC(=O)Nc3ccc(F)cc3F)n2Cc2ccco2)cc1	none (no result: APP 5'UTR act, NF-kB neuron act)
O=C(Nc1ccccc1Cl)c1csc(-c2cccnc2)n1	ssDAF12 agonist 2.8, hcDAF12 agonist 7.6 (no result: APP 5'UTR act, NF-kB neuron act) | LXR ag inactive | hcDAF12 ag 6.7
CCOC(=O)[C@@]12CCCC=C1N(CCc1ccc(Cl)cc1)C(=O)[C@H]2CC(=O)NCCc1ccccc1OC	none (no result: APP 5'UTR act, NF-kB neuron act)
Cc1ccc(C(=O)NCCn2ccc3ccccc32)cc1[N+](=O)[O-]	none
CCN(CC)S(=O)(=O)c1cccc(C(=O)NC2=NCCS2)c1	none (no result: APP 5'UTR act, NF-kB neuron act)
CCCS(=O)(=O)n1nc(-c2ccccc2)cc1N	hcDAF12 agonist 9.9 | LXR ag inactive | hcDAF12 ag inactive
O=C(CNCc1ccccc1[N+](=O)[O-])N1CCC2(CC1)OCCO2	hcDAF12 agonist 7.0, hgDAF12 agonist 13 (no result: APP 5'UTR act, NF-kB neuron act) | LXR ag inactive | hcDAF12 ag inactive
O=C(O)c1cc(-c2c[nH]c3ccccc23)nc2ccc3ccccc3c12	hcDAF12 agonist 9.1 | LXR ag inactive | hcDAF12 ag 5.8
C=C1CSc2nc(=O)c3c4c(sc3n21)CCCC4	hcDAF12 agonist 7.0 | LXR ag inactive | hcDAF12 ag inactive
Cc1cc(NC(=O)CSc2nc3sc4c(c3c(=O)n2C)CCCC4)no1	none
CN[C@H]1C[C@H]2c3[nH]c4ccccc4c3CCN2C(=O)[C@H]1[C@H](C)O	hcDAF12 agonist 8.1 (no result: APP 5'UTR act, NF-kB neuron act) | LXR ag inactive | hcDAF12 ag inactive
Nc1c(Cl)ncnc1N/N=C/c1ccc(O)cc1	none (no result: APP 5'UTR act, NF-kB neuron act)
Cc1ccc(C(=O)Nc2cccc3cccnc23)cc1C	hcDAF12 agonist 9.7 (no result: APP 5'UTR act, NF-kB neuron act) | LXR ag inactive | hcDAF12 ag 8.8
O=C(CSc1ncnc2scc(-c3ccc(Cl)cc3)c12)Nc1ccccc1-c1ccccc1	none (no result: APP 5'UTR act, NF-kB neuron act)
Clc1ccc(/C=C/c2ncc3ccccn23)cc1	ssDAF12 agonist 1.6, NF-kB neuron act 3.7, hcDAF12 agonist 11, hgDAF12 agonist 11 | LXR ag inactive | hcDAF12 ag inactive
CC(=O)Nc1ccc2c(c1)C(=O)N(c1ccc(C)cc1)C2=O	none
O=C(NC1CCCCN(Cc2ccc(Cl)cc2)C1=O)c1cccc2nsnc12 (centres undefined)	none (no result: APP 5'UTR act, NF-kB neuron act)
Cc1cc(C(=O)Cn2nnc3ccccc3c2=O)c(C)n1Cc1cccs1	APP 5'UTR act 222.7, ssDAF12 agonist 0.9, hcDAF12 agonist 8.4 | LXR ag inactive | hcDAF12 ag 11.9
COc1ccc(C2=Nc3cccc4cccc(c34)N2)cc1	none
Cc1cc(Cl)ccc1NC(=S)N1CCN(Cc2ccccc2)CC1	none
CN(c1ccccc1C(=O)Nc1ccc2c(c1)OCO2)S(C)(=O)=O	none
CCCC/C=C1/[C@H](c2ccccc2)N(C)C2=N[C@@H](c3ccccc3)CC(=O)N21	none (no result: APP 5'UTR act, NF-kB neuron act)
c1ccc(-c2csc(Nc3ccccn3)n2)cc1	ssDAF12 agonist 2.7, hcDAF12 agonist 14.4, hgDAF12 agonist 17.6 (no result: APP 5'UTR act, NF-kB neuron act) | LXR ag inactive | hcDAF12 ag 16.6
CC1CCC2(CC1)CCC2NCc1ccc(Cl)cc1 (centres undefined)	none (no result: APP 5'UTR act, NF-kB neuron act)
C[C@H](O)[C@@H]1CN2CCc3c([nH]c4c(-c5ccccc5)cccc34)[C@@H]2C[C@@H]1N(C)CC1CCCCC1	none (no result: APP 5'UTR act, NF-kB neuron act)
COc1ccc([N+](=O)[O-])cc1C1NN=C(c2ccccc2O)S1 (centres undefined)	hcDAF12 agonist 6.9 | LXR ag inactive | hcDAF12 ag inactive
Cc1ccc(-n2nnc(-c3nccn3C)n2)cc1	NF-kB neuron act 4.2, hcDAF12 agonist 6.9 | LXR ag inactive | hcDAF12 ag 7.3
CCOC(=O)/C(C#N)=C/c1c[nH]c2ccccc12	hcDAF12 agonist 9.0 | LXR ag inactive | hcDAF12 ag inactive
O=C(CSc1nnc(-c2ccncc2)n1-c1ccc(Cl)cc1)c1ccc(Cl)c(Cl)c1	none (no result: APP 5'UTR act, NF-kB neuron act)
O=C(Nc1ccc2c(c1)OCO2)c1noc2c1CCCCC2	APP 5'UTR act 178, NF-kB neuron act 7.7, hcDAF12 agonist 9.0, hgDAF12 agonist 12 | LXR ag inactive | hcDAF12 ag 6.1
O=C1c2cccc(NCCNCCO)c2C(=O)c2cccc(NCCNCCO)c21	hcDAF12 agonist 8.9 (no result: APP 5'UTR act, NF-kB neuron act) | LXR ag inactive | hcDAF12 ag 14.5
Cc1cccc(CCNC(=O)Cn2ncc3c2-c2cc(C)ccc2OC3)c1	none (no result: APP 5'UTR act, NF-kB neuron act)
COC(=O)[C@]12C[C@H](CC(=O)N3CCN(C(=O)C4CC4)CC3)C(=O)N(Cc3ccc(Cl)cc3Cl)C1=C[C@H](C(C)(C)C)O[C@@H]2C	none (no result: APP 5'UTR act, NF-kB neuron act)
Cc1ccc2nc(Cl)c(/C=N/Nc3ccc(C(=O)O)cc3)cc2c1	ssDAF12 agonist 3.0, hcDAF12 agonist 15.4, hgDAF12 agonist 24.8 (no result: APP 5'UTR act, NF-kB neuron act) | LXR ag inactive | hcDAF12 ag 16.4
O=C1C=C(Nc2ccc(O)cc2)C(=O)c2ccccc21	hcDAF12 agonist 8.8 (no result: APP 5'UTR act, NF-kB neuron act) | LXR ag inactive | hcDAF12 ag 6.6
Nc1c(Cl)c(Cl)nc(C(=O)N/N=C/c2ccco2)c1Cl	hcDAF12 agonist 6.9 (no result: APP 5'UTR act, NF-kB neuron act) | LXR ag inactive | hcDAF12 ag inactive

Screening data (PubChem BioAssay)
